Test results from PubChem BioAssay AID651550 (National Center for Advancing Translational Sciences (NCATS), 2012).
Out of some 360,000 compounds screened, about 1,100 (0.31%) were called active. The entries come from a sample that favours actives as a whole. A number with no mark means an inactive call. No stated cut-off is given here; in the data, active means activity change below about -80%; inconclusive means mostly about -51% to -80%; inactive means weaker than that.

target: RAC-alpha serine/threonine-protein kinase (Homo sapiens) (UniProt P31749); experiment: HTS Assay for Inhibitors of Akt Phophorylation: Primary Screen; details: Neuro2A IGF-stimulated pAkt S473 HTRF, 20 min; at 50 µM, active compounds read low
Text: The serine/threonine protein kinase Akt (protein kinase B) regulates various cellular processes, including cell survival, growth, proliferation, migration and differentiation. It has been well established that Akt is activated through two essential steps involving membrane translocation and phosphorylation. Cytosolic Akt is recruited to the plasma membrane via the interaction between the PH domain and membrane PIP3 produced by phosphoinositide-3 kinase (PI3K) upon growth factor receptor stimulation. The membrane-Akt interaction results in conformational changes of Akt, enabling its activation through phosphorylation at T308 in the kinase domain and at S473 in the C-terminal hydrophobic motif by PDK1 and mTOR-rictor complex (mTORC2), respectively. […] These findings indicate that S473 phosphorylation, as an important modulator of Akt activation, may be a valuable drug target for cell growth, survival, proliferation and differentiation. These inhibitors also may have significant therapeutic potential with fewer side effects, especially for the conditions involving hyperactive Akt signaling, such as cancer and Alzheimer's disease.
To this end, a miniaturized assay was developed to be screened against the Molecular Libraries Small Molecule Repository (MLSMR).
NIH Chemical Genomics Center [NCGC]
NIH Molecular Libraries Probe Centers Network [MLPCN]
Assay Submitter (PI): Hee-Yong Kim, National Institute on Alcohol Abuse and Alcoholism
3 uL of Neuro2A cell suspension in DMEM containing 0.5% FBS and […] antibiotics mix was plated in a white solid bottom tissue culture-treated 1536-well plate (Greiner Bio-One, Monroe, NC) at 4,500 cells per well and incubated overnight at 37 deg C. 23 nL/well of compound solutions in DMSO was added with Pintool transfer (Kalypsis, San Diego, CA) at single […] final concentration. Then, the cells were stimulated with 1.5 uL of IGF (6 nM final concentration) and incubated at 37 deg C for 20 min. The reaction was terminated by the addition of 1.5 uL blocking reagent mixed with lysis buffer (1:25 correspondingly) provided with HTRF(R) Phospho Akt (Ser473) kit (Cisbio US, Bedford, MA), with following incubation for 50 min at ambient temperature. The detection HTRF conjugates from the kit were prepared according to the protocol, pre-mixed 1:1 prior to dispensing, and 2 uL/well was added with BioRAPTR FRD dispenser (Beckman Coulter). The assay plates were incubated for 24 hours at ambient temperature, and the HTRF fluorescence was measured using Envision plate reader (PerkinElmer) with excitation at 330nm, emission at 615nm (Eu(3)-Cryptate donor signal) and 665nm (d2 acceptor signal). The ratio of […] was calculated for each well.
On the % scale 0 is the no-effect control and ±100 the full control effect.

Structure (SMILES) | activity change
CC(C)CN1C(=O)CN(S(C)(=O)=O)CC1(C)C(=O)NCc1ccccc1 (stereo not drawn) | inactive
C=CCNC(=O)CC12CC3CC(C1)CC(CC(=O)NCC=C)(C3)C2 | inactive
CCCc1cc(=O)[nH]c(SCC(=O)Nc2sc3c(c2C#N)CCCC3)n1 | inactive
O=C(c1c(F)cccc1Cl)N1CCN(c2ccccn2)CC1 | inactive
Cc1cc(Br)cn2c(Cc3ccccc3C(F)(F)F)c(-c3ccc(Cl)cc3)nc12 | inactive
O=C(O)Cc1csc(-c2cccc(Oc3ccccc3)c2)n1 | inactive
C=CCNC(=O)CCCOc1cccc(C)c1 | 3.56%
NC(=NC(=O)c1ccccc1)N1CCOCC1 | inactive
Cc1cccc(OCc2nnc(SCc3nc4cc(C(F)(F)F)ccc4c(=O)[nH]3)o2)c1 | -3.13%
Cc1ccc(S(=O)(=O)N(CC(=O)N2CCc3ccccc3C2)c2cccc(Cl)c2)cc1 | inactive
FC(F)(F)c1cc(-c2ccco2)nc(NCc2ccc(Cl)cc2)n1 | -102% (active)
CC(C)(C)NC(=O)C(c1ccncc1)N(C(=O)CNC(=O)c1ccco1)c1ccc2c(c1)OCO2 (stereo not drawn) | -97.2% (active)
Cc1cccc(C(=O)Nc2ccc(Oc3cnccn3)cc2)c1 | inactive
CC(=O)Cc1nsc(NC(=O)c2ccc(Cl)cc2Cl)n1 | inactive
COCCn1c(-c2ccc(OC)c(OC)c2)nc2ccccc21 | -119% (active)
COC(=O)c1ccc2nc(-c3ccc(F)cc3)c(Cc3ccc(C)cc3)n2c1 | inactive
Cc1nc2cc(NC(=O)CSc3nc4c(C)cccc4cc3C#N)ccc2s1 | -95.1% (active)
Cc1cccc(C(=O)Nc2ccc3c(c2)C(=O)N(CC(C)C)C3=O)c1 | inactive
CCOc1ccc(N(CC(=O)OC)S(=O)(=O)c2c(C)noc2C)cc1 | inactive
COc1ccc(C(C(=O)Nc2c(C)cccc2C)N2CCN(c3ccc(C)cc3)CC2)cc1 (stereo not drawn) | inactive
CCOC(=O)CN(C(=O)CN1CCOCC1)c1ccc(Br)cc1 | 1.02%
CCCc1nnc(NC(=O)CCC(=O)N2CCN(S(=O)(=O)c3ccc(OC)cc3)CC2)s1 | inactive

Structure (SMILES) | activity change
Cc1nonc1NC(=O)CSc1nc2ccccc2cc1C#N | inactive
CCC(c1nnnn1C1CCCC1)N(Cc1cccs1)Cc1cc2cccc(C)c2[nH]c1=O (stereo not drawn) | -108% (active)
COc1cc(OC)c(NS(=O)(=O)c2cn(C)cn2)cc1Cl | inactive
N#Cc1ccc(C(C(=O)NCc2ccccc2)n2c(=O)c(-c3ccco3)nc3ccccc32)cc1 (stereo not drawn) | inactive
C=CCC1(C(=O)N(C)Cc2ccccc2)CCN(C(=O)OC(C)(C)C)CC1 | inactive
CC(=O)OCc1cc2cc(C)ccc2[nH]c1=O | -102% (active)
Cc1cccc(NC(=O)C2CCCN(C(=O)Nc3ccc(F)cc3)C2)c1C (stereo not drawn) | inactive
Cc1ccc(N(Cc2ccccc2O)C(=O)c2ccccc2F)cc1 | inactive
CC(=O)c1c(C)[nH]c(C(=O)N2CCN(S(=O)(=O)c3ccc(F)c(F)c3)CC2)c1C | inactive
COc1ccc(C2/C(=C(/O)c3ccc(OC(C)C)cc3)C(=O)C(=O)N2CCCN2CCOCC2)cc1 (stereo not drawn) | inactive
O=C(O)CSc1nnc(-c2ccc3c(c2)OCO3)n1-c1ccccc1 | inactive
Cn1cccc1C(=O)N1CCc2ccccc2C1 | inactive
CCCCC[C@H](C)N1C[C@@H](COCc2ccccc2)Oc2cc(N3CC[C@@H](N(C)C)C3)ccc2S1(=O)=O | inactive
Cc1ccc(C(=O)NC2CCN(C(=O)Nc3ccc(F)cc3)CC2)cc1 | inactive
CCOC(=O)c1cc2cc(C)ccc2[nH]1 | inactive
Cc1cccc(NC(=O)CSc2nc3c(c(=O)[nH]2)CCCC3)c1C | inactive
COC(=O)[C@]12CCCCC=C1N(Cc1ccc3c(c1)OCO3)C(=O)[C@H](CC(=O)NCc1cccs1)C2 | inactive
FC(F)(F)c1cc(-c2cccs2)nc(NCc2ccco2)n1 | -2.47%
CN(C)c1ccc(Nc2c3c4c(cccc4n(C)c2=O)C(=O)c2ccccc2-3)cc1 | inactive
CCOC(=O)N1CCN(C(=O)C[C@@H]2C[C@@]3(C(=O)OC)CC(C)(C)CC=C3N(Cc3ccco3)C2=O)CC1 | inactive
Cc1cn(C)c(=O)n(C)c1=O | inactive
Cc1ccnc(NC(=O)CCC(=O)N(CC(=O)NCc2ccccc2)Cc2ccco2)c1 | inactive

Structure (SMILES) | activity change
CC(=O)C[C@@H]1OC[C@H](C)N1S(=O)(=O)c1ccc(C)cc1 | inactive
COCCN1C(=O)C(=O)/C(=C(/O)c2ccc(S(=O)(=O)N3CCOCC3)cc2)C1c1ccc(O)c(OC)c1 (stereo not drawn) | inactive
CCCCNC(=S)N/N=C1\CCCCc2ccccc21 | inactive
CCC(c1nc2ccccc2[nH]1)n1c(=O)c(-c2cccs2)nc2ccccc21 (stereo not drawn) | inactive
Cc1ccc(C(=O)Nc2c(-c3ccccc3)[nH][nH]c2=O)cc1 | inactive
Cc1ccc(Cl)c(OCC(=O)N2CCc3ccccc3C2)c1 | inactive
COc1nc(OC)nc(N(C)CCO)n1 | -113% (active)
COc1ccc(-c2nc3ccccc3n2CCC(C)C)cc1OC | -7.53%
Cc1cccc(C)c1NC(=O)C(c1ccc(C(F)(F)F)cc1)n1c(=O)c(-c2ccco2)nc2ccccc21 (stereo not drawn) | inactive
CS(=O)(=O)N(CC(=O)N1CCc2ccccc2C1)c1ccc(Br)cc1 | inactive
Cc1ccc(OCc2nc(C#N)c(N3CCCC3)o2)cc1 | -113% (active)
CS(=O)(=O)N1CCN=C1SCc1ccc(F)cc1 | inactive
COc1cccc(N(C(=O)CNC(=O)c2ccco2)C(C(=O)NC2CCCCC2)c2cccnc2)c1 (stereo not drawn) | inactive
CCOC(=O)[C@]12CCCC=C1N(CCC1=CCCCC1)C(=O)[C@H](CC(=O)NCCCCc1ccccc1)C2 | inactive
COc1ccc(NC(=O)C(c2ccncc2)n2c(=O)c(-c3cc4ccccc4[nH]3)nc3ccccc32)cc1 (stereo not drawn) | inactive
COC(=O)c1c(NC(=O)CCN2CCOCC2)sc2c1CCCC2 | inactive
C=CCNc1nc(C)nc(OC)n1 | inactive
CC(=O)Cc1nsc(NC(=O)c2ccc(COc3ccc(C)cc3)o2)n1 | inactive
CSCCC(C(=O)NC(C)(C)C)n1c(-c2ccccc2)nc2ccccc21 (stereo not drawn) | inactive
COc1ccc(C(O)C(O)(C(=O)OC(C)C)c2ccc(C)cc2)cc1 (stereo not drawn) | inactive
CC1(C(=O)NS(=O)(=O)c2cccc(F)c2)CCN1C(=O)Cc1cc(F)ccc1F (stereo not drawn) | inactive
CCc1ccc2c(c1)cc(CN(C(=S)Nc1ccccc1Cl)C1CC1)c1nnnn12 | -83.6% (active)

Structure (SMILES) | activity change
CC1(C(=O)NCc2ccccc2)CSCC(=O)N1CCCN1CCOCC1 (stereo not drawn) | inactive
O=C(COC(=O)c1cc([N+](=O)[O-])ccc1NCc1ccccc1)NC1CCCCC1 | inactive
c1ccc(CSc2ncnc3c2sc2nc(N4CCOCC4)c4c(c23)CCCC4)cc1 | -92.8% (active)
Cc1cccc2cc(CN(Cc3nnnn3Cc3ccccc3)C3CCCC3)c(=O)[nH]c12 | inactive
Nc1nc(C23CC4CC(CC(C4)C2)C3)cs1 | inactive
COC(=O)c1c(C)[nH]c(C(=O)/C=C/c2ccc(Cl)cc2)c1C | inactive
CN(C(=O)C1CCN(c2ncnc3c2nc2n3CCCCC2)CC1)C1CCCCC1 | inactive
O=C(c1cc2cc(Br)cc(Br)c2oc1=O)N1CCOCC1 | inactive
Cc1cc(F)ccc1NC(=O)C(C)n1c2ccccc2c2nc(=O)cc(C)n21 (stereo not drawn) | inactive
CC(C)(C)n1nc2c(c1NC(=O)c1ccc(S(=O)(=O)N3CCCC3)cc1)CS(=O)C2 (stereo not drawn) | inactive
Cc1ccc(F)cc1NC(=O)Cc1nn(C)c(=O)c2ccccc12 | -106% (active)
COc1ccc(OCC(=O)NCCc2ccc(S(N)(=O)=O)cc2)cc1 | -119% (active)
CC(C)OC(=O)CC(=O)CC(O)c1cccc([N+](=O)[O-])c1 (stereo not drawn) | inactive
CCOc1ccc(N(CC(=O)NCc2ccc(OC)cc2)S(=O)(=O)c2c(C)noc2C)cc1 | -134% (active)
CC1CC(C)CN(CCCNC(=O)c2csc3c2CCCCC3)C1 (stereo not drawn) | inactive
Cc1onc(-c2ccccc2)c1C(=O)N=C(N)c1ccc(Cl)cc1 | inactive
O=C(CCn1ccc([N+](=O)[O-])n1)Nc1nccs1 | inactive
Cc1cc(NC(=O)CSc2nc(C(C)C)nc3sc4c(c23)CCC(C)C4)no1 (stereo not drawn) | -89.6% (active)
O=C(NC(=O)c1ccc(Cl)c(Cl)c1)OC1CCS(=O)(=O)C1 (stereo not drawn) | inactive
CCCCCc1c(Cc2ccccc2)ncn1CCc1ccccc1OC | inactive
CCC(C)CN1C(=O)CN(S(C)(=O)=O)CC1(C)C(=O)Nc1ccc2c(c1)OCCO2 (stereo not drawn) | inactive
CC(OC(=O)c1c(F)cccc1F)C(=O)NCCC1=CCCCC1 (stereo not drawn) | inactive

Structure (SMILES) | activity change
COC(=O)C[C@H]1C=C[C@H](NC(=O)c2ccc(F)cc2)[C@@H](CO)O1 | inactive
CSc1ccc(-c2c(C#N)c(N)nc3c2c(C)nn3-c2ccccc2)cc1 | -83.6% (active)
CCOC(=O)[C@]12CCCC=C1N(CCC1=CCCCC1)C(=O)[C@H](CC(=O)N1CCN(C(=O)c3ccco3)CC1)C2 | inactive
CCOC(=O)C1CCN(C(=O)C2CCN(S(=O)(=O)c3c(C)noc3C)CC2)CC1 | inactive
CCCCCNC(=O)C(c1ccc(OC)cc1)n1c(=O)c(-c2ccccc2)nc2ccccc21 (stereo not drawn) | inactive
COc1ccccc1NC(=O)C1CCCN1S(=O)(=O)c1ccc(Cl)cc1 (stereo not drawn) | inactive
CC(CN1CCCCC1)OC(=O)c1ccccc1Cl (stereo not drawn) | -96.5% (active)
NS(=O)(=O)c1ccc(NC(=S)NC(=O)c2cccnc2)cc1 | inactive
Cc1cccc(C2C3=C(CCCC3=O)N=C3c4ccccc4C(=O)C32)c1 (stereo not drawn) | inactive
Cc1cccc2nc(CNc3ccc(F)cc3)cn12 | -128% (active)
CC1(C(=O)NCc2ccccc2)CN(S(C)(=O)=O)CC(=O)N1CC(F)(F)F (stereo not drawn) | inactive
Cc1cc(-c2ccccc2)nc(N2CCC(C(=O)NC34CC5CC(CC(C5)C3)C4)CC2)n1 | -97.3% (active)
CC1(C(=O)O)CCCN(C(=O)/C=C/c2ccccc2)C1 (stereo not drawn) | inactive
COc1ccc(-n2ncc3c(SCC(=O)NNC(C)=O)ncnc32)cc1 | inactive
COc1ccc(C2CC(=O)Nc3sc(=N)c4c(N)c(C#N)c(N)nc4c32)cc1OC (stereo not drawn) | inactive
Cn1cnc(S(=O)(=O)N2C[C@@H](O)COC[C@@H]3O[C@H](CC(=O)NC4CCC4)CC[C@H]32)c1 | inactive
CCCCCNC(=O)C1C(=O)Nc2ccccc2C(=O)N1C(C)(C)C (stereo not drawn) | inactive
NS(=O)(=O)c1ccc(CCNC(=O)NC2CCCCC2)cc1 | inactive
Cc1[nH]c(=O)c(C(=O)/C=C/c2ccccc2)c2c1CCCC2 | -93.4% (active)
COc1ccc(C(=O)C(OP(=O)(OC)OC)c2ccccc2OC)cc1 (stereo not drawn) | inactive
